Pol eta inh-1 – qHTS for Inhibitors of Polymerase Eta; AID 588591, 2011; DNA polymerase eta (Homo sapiens), Q9Y253; recombinant Pol eta, fluorescent DNA replication assay; Potency, µM (highest dose often 114 µM), inactives show at the top dose activity change, negative = inhibition, most hits filed as inhibitors; hit rate 1.2% among 390,000; further: potency means the concentration at half of the fitted maximal effect; on the % scale 0 is the no-effect control and ±100 the full control effect
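Pol eta (10 nM) was preincubated with compounds for 15 min at room temperature, after which fluorescent replication substrate (50 nM final) was added to start the reaction. Fluorescence was read kinetically at 0 and 10 min.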
TDP1 inh – qHTS Assay for Inhibitors of Tyrosyl-DNA Phosphodiesterase (TDP1); AID 485290, 2010; hit rate 0.28% among 350,000; recombinant TDP1, AlphaScreen DNA substrate cleavage; Tyrosyl-DNA phosphodiesterase 1 (Homo sapiens), Q9NUW8; Potency, µM (top dose mostly 130 µM), for the others: at the top dose activity change, negative = inhibition, most hits filed as inhibitors; further: potency means the concentration at half of the fitted maximal effect; on the % scale 0 is the no-effect control and ±100 the full control effect; nearly all actives have a fitted effect of over 40% in size
Target sequence (Q9NUW8 whole entry, looked up): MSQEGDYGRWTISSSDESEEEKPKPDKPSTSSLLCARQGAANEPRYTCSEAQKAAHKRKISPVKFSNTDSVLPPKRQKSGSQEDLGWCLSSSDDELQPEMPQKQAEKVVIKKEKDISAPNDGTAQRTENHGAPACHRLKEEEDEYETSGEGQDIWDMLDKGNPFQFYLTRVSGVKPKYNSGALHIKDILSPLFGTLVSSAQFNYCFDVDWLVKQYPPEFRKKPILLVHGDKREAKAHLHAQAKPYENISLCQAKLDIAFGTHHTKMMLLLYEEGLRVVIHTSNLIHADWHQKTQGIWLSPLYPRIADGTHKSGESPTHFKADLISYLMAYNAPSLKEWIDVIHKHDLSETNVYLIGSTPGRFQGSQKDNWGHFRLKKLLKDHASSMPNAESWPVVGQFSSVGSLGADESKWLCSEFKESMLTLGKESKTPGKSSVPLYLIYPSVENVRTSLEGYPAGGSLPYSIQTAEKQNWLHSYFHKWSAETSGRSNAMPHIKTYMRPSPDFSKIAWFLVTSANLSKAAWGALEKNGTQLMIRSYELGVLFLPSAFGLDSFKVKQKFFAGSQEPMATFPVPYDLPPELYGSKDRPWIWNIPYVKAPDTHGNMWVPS
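AlphaScreen read-out: signal falls as enzyme removes the 3' tyrosine-FITC from a 5'-biotinylated DNA oligo (15 nM, 5 min, RT). Enzyme was E. coli-made recombinant Tdp1 at 1 nM, exposed to compound for 15 min beforehand; beads 10 ug/ml, 10 min.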
Pol beta inh – qHTS Assay for Inhibitors of DNA Polymerase Beta; Potency, µM (titrated, usually from 114 µM), for inactives: top-dose activity change, negative = inhibition, hits mostly inhibitors; Pol beta primer extension/strand displacement, fluorescence kinetic; P06746; hit rate 1.3% among 340,000; further: potency means the concentration at half of the fitted maximal effect; on the % scale 0 is the no-effect control and ±100 the full control effect
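Pol beta (10 nM) and compounds were preincubated 15 min at room temperature, then 50 nM substrate (final) started primer extension/strand displacement. Reads were taken at 0 and 10 min; concentration-response data were fitted to a four-parameter Hill equation.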
Pol kappa inh-1 – qHTS for Inhibitors of Polymerase Kappa | AID 588579, 2011 | DNA polymerase kappa (Homo sapiens), Q9UBT6 | hit rate 0.53% among 400,000 | purified Pol kappa, fluorescent DNA synthesis assay, 10 min | Potency, µM (series often up to 107 µM), for the others: top-dose activity, negative = inhibition, usual class: inhibitors; further: potency means the concentration at half of the fitted maximal effect; on the % scale 0 is the no-effect control and ±100 the full control effect
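First, compounds were pin-transferred onto 10 nM Pol kappa. After 15 min at room temperature, substrate was added to 50 nM final. Fluorescence was then measured kinetically at 0 and 10 min.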
FEN1 inh – qHTS Assay for the Inhibitors of Human Flap endonuclease 1 (FEN1). Recombinant FEN1 flap cleavage, fluorescence, 15 min. hit rate 0.35% among 390,000. Potency, µM (titrated, usually from 114 µM), without a hit: at the highest dose activity change, negative = inhibition, usual class: inhibitors; further: potency means the concentration at half of the fitted maximal effect; on the % scale 0 is the no-effect control and ±100 the full control effect; nearly all actives have a fitted effect of over 65% in size
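Potency values derive from four-parameter Hill fits of normalized qHTS data. The reaction used 10 nM FEN1 preincubated 15 min at room temperature with compound, then 50 nM DNA substrate, read at 0 and 15 min.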
POLI inh – qHTS for Inhibitors of Polymerase Iota; DNA polymerase iota (Homo sapiens), Q9UNA4; Pol iota fluorescent replication assay, 10 min; Potency, µM (titrated, usually from 115 µM), without a hit: at the highest dose activity, negative = inhibition, actives largely listed as inhibitors; hit rate 1% among 390,000; further: potency means the concentration at half of the fitted maximal effect
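Fluorescent replication assay read twice, at 0 min and 10 min after adding 50 nM (final) substrate. Enzyme (10 nM) and compounds were first incubated 15 min at room temperature; enzyme-free buffer wells were negative controls.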
GALK inh confirm – Confirmation Assay for Inhibitors of Human Galactokinase (GALK); shares compounds with Pol eta inh-1; purified GALK, Kinase-Glo ATP depletion luminescence; Potency, µM (highest dose often 115 µM), without a hit: top-dose activity, negative = inhibition, most hits filed as inhibitors; hit rate 70% among 150
Redox cycling – Confirmatory Assay for Inhibitors of Human Galactokinase (GALK): Phenol-HRP redox assay counterscreen. shares compounds with Pol eta inh-1. Phenol red-HRP H2O2 redox cycling, absorbance 600 nm. Potency, µM (titrated, usually from 115 µM), for inactives: top-dose activity change, negative = H2O2 signal, most hits filed as inhibitors. hit rate 40% among 150. AID 2035, 2009
HEK293 tox – Secondary Assay for Inhibitors of Human Galactokinase (GALK): HEK-293 Cell Viability Assay; shares compounds with Pol eta inh-1; HEK-293 viability, ATP luminescence (CellTiter-Glo), 24/48 h; Potency, µM (top dose mostly 46.1 µM), for the others: at the top dose activity change, negative = cytotoxicity, usual class: inhibitors; hit rate 10% among 170; AID 2547, 2010; further: potency means the concentration at half of the fitted maximal effect; on the % scale 0 is the no-effect control and ±100 the full control effect
Pol kappa inh-2 – qHTS for Inhibitors of Polymerase Kappa: Confirmatory Assay for Cherry-picked Compounds. Potency, µM, usual class: inhibitors. hit rate 76% among 920. shares compounds with Pol eta inh-1. purified Pol-kappa, fluorescent strand-displacement substrate; further: potency means the concentration at half of the fitted maximal effect
Pol eta inh-2 – qHTS for Inhibitors of Polymerase Eta: Confirmatory Assay for Cherry-picked Compounds; shares compounds with Pol eta inh-1; Pol eta primer extension, TAMRA/BHQ fluorescence, 10 min; Potency, µM, actives largely listed as inhibitors; hit rate 64% among 2,600; further: potency means the concentration at half of the fitted maximal effect
Starred values were filed as active, the others as inactive; [ ] = dose if it differs, or a comment. Most compounds without a hit are left out; they make up all but 2.4% or so of the library. The call rests on the fitted dose curve; in most records, active means well fitted curve in the direction sought with a large enough effect; inconclusive means small, poorly fitted or top-dose-only effect, or another doubt; inactive means no such curve, though single readings can be large; an effect the other way counts as inactive or inconclusive.

For COc1ccc(-c2nn(CCC(=O)O)cc2/C=C2\SC(N)=NC2=O)cc1 the results were Pol eta inh-1 5.6µM*, Pol beta inh 9%, Pol kappa inh-1 79µM*, FEN1 inh -17%, POLI inh -18%, Pol kappa inh-2 21* and Pol eta inh-2 27*.
O=C(Nc1ccccc1C(F)(F)F)c1cc(-c2ccc3c(c2)OCCO3)on1 was read as Pol eta inh-1 1%, TDP1 inh -4%, Pol beta inh 17%, Pol kappa inh-1 -7%, FEN1 inh -15% and POLI inh 21%.
For COCCOC(=O)c1[nH]c2c(c1C)C(=O)CC(c1ccccc1)C2 (stereo not given) the results were Pol eta inh-1 -11%, TDP1 inh 0%, Pol beta inh -18%, Pol kappa inh-1 -4%, FEN1 inh -7% and POLI inh 5%.
`COc1ccc(C(=O)Nc2cccc(-c3nc4cccnc4s3)c2C)c(OC)c1` gave Pol eta inh-1 -4%, TDP1 inh 0%, Pol beta inh 2%, Pol kappa inh-1 inconclusive, FEN1 inh -2%, POLI inh 79µM* and Pol kappa inh-2 47*.
Screening O=C(Nc1ccc(N2CCOCC2)c(S(=O)(=O)Nc2ccc(Cl)cc2)c1)c1cnccn1 returned Pol eta inh-1 inconclusive, TDP1 inh 3%, Pol beta inh -1%, Pol kappa inh-1 -5%, FEN1 inh 3% and POLI inh 11%.
`CC1CCN(S(=O)(=O)c2ccc(NC(=O)Cc3cccs3)cc2)CC1` gave Pol eta inh-1 inconclusive, TDP1 inh 3%, Pol beta inh 14µM*, Pol kappa inh-1 inconclusive, FEN1 inh -12%, POLI inh inconclusive and Pol eta inh-2 inconclusive.
For Cc1ccc(NS(=O)(=O)c2cc3c(cc2C)OCC(=O)N3)cc1C the results were TDP1 inh 1%.
COc1ccc(F)cc1S(=O)(=O)Nc1ccc2c(c1)CCCN2C(=O)c1cccs1 was read as Pol eta inh-1 -9%, TDP1 inh -4%, Pol beta inh 28%, Pol kappa inh-1 -1%[60.1 µM], FEN1 inh -19% and POLI inh 4%.
Screening O=C(Cc1cccs1)Nc1ccc(Cl)c(S(=O)(=O)N2CCOCC2)c1 returned Pol eta inh-1 4%, Pol kappa inh-1 -4%, FEN1 inh -13% and POLI inh -20%.
For COc1ccc(N2Cc3cccc(C(=O)Nc4cc(C)cc(C)c4)c3C2=O)cc1 the results were Pol eta inh-1 79µM*, TDP1 inh -6%, Pol beta inh 10µM*, Pol kappa inh-1 inconclusive, FEN1 inh -16%, POLI inh 71µM*, Pol kappa inh-2 42* and Pol eta inh-2 inconclusive.
`O=C(O)c1ccc(COCC(F)(F)C(F)F)o1` gave Pol eta inh-1 18µM*, TDP1 inh inconclusive, Pol beta inh 28µM*, Pol kappa inh-1 -24%, FEN1 inh -1%, POLI inh -16% and Pol eta inh-2 inconclusive.
Screening O=C(O)CC/C(=C\c1ccccc1[N+](=O)[O-])c1nc2ccccc2s1 returned Pol eta inh-1 -6%, TDP1 inh 3%, Pol beta inh -15%, Pol kappa inh-1 -13%, FEN1 inh -1% and POLI inh 96%.
`C/C(=C(/CCOC(=O)C(C)C)SS/C(CCOC(=O)C(C)C)=C(\C)N(C=O)Cc1cnc(C)nc1N)N(C=O)Cc1cnc(C)nc1N` gave Pol kappa inh-1 2%[19.4 µM].
`O=C1CCCC2=C1C(c1ccc(Cl)cc1)N=C(Nc1nc3ccccc3o1)N2` (stereo not given) gave TDP1 inh 1%, Pol kappa inh-1 1%, FEN1 inh -16%, POLI inh -6% and HEK293 tox 13%.
`CCOc1cccc(=O)c2c(C)n(-c3ccc(C(=O)O)cc3)c(C)c12` gave Pol eta inh-1 28µM*, Pol beta inh 22µM*, Pol kappa inh-1 inconclusive, FEN1 inh inconclusive, POLI inh inconclusive and Pol eta inh-2 27*.
For CC1=CCC2C(=O)N(C(C)c3ccccc3)C(=O)C2C1 (stereo not given) the results were Pol eta inh-1 -8%, TDP1 inh 2%, Pol beta inh 1%, Pol kappa inh-1 -6%, FEN1 inh -13% and POLI inh 3%[58.9 µM].
For O=c1oc(-c2ccc(O)c(O)c2)cc2cc(O)cc(O)c12 the results were Pol eta inh-1 10µM*, TDP1 inh 4%, Pol kappa inh-1 inconclusive, FEN1 inh 35µM*, POLI inh 28µM*, Pol kappa inh-2 inconclusive and Pol eta inh-2 54*.
Cc1c(Cl)cnc(NC(=O)COC(=O)[C@H](C)NC(=O)c2ccccc2)c1Cl was read as Pol eta inh-1 50µM*, TDP1 inh -8%[56.1 µM], Pol kappa inh-1 -27%, FEN1 inh 7%, POLI inh inconclusive, Pol kappa inh-2 inconclusive and Pol eta inh-2 inconclusive.
